Bioassay records: PubChem, National Center for Advancing Translational Sciences (NCATS)
Hits are enriched below; roughly 2.2% of the tested compounds scored in any of these assays.
aSyn yeast inh: rescues yeast growth from alpha-synuclein toxicity; AID 652106; 0.14% of 370,000 active; Yeast expressing alpha-synuclein, growth rescue, BacTiter-Glo, 24 h; Potency, µM (series often up to 46.1 µM), without a hit: top-dose growth rescue (activation), most hits filed as activators; further: % of control where 0% means no effect; nearly all actives have a fitted effect of over 65% in size
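Rescue of yeast growth: cells expressing toxic alpha-synuclein, induced in galactose at OD600 0.02, incubated with compound 24 h at 30 C. ATP luminescence quantified growth; inhibitors of toxicity appear as activators.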
Mito fusion yeast: blocks mitochondrial division or promotes mitochondrial fusion. S. cerevisiae fusion-defective mutant growth rescue, CellTiterGlo 48 h. Potency, µM (top dose mostly 46.1 µM), for the others: at the highest dose growth rescue (activation), most hits filed as activators. 0.23% of 320,000 active. AID 485298; further: % of control where 0% means no effect; nearly all actives have a fitted effect of over 45% in size
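Yeast fusion mutant, YPEG (non-fermentable carbon), compound, 48 h at 37C non-permissive; CellTiterGlo added, 10 min RT, luminescence read. Rescued growth = division inhibition.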
TDP-43 yeast inh: TDP-43 toxicity inhibition in yeast. TDP-43 expressing yeast growth rescue, BacTiter-Glo, 24 h. Potency, µM (top dose mostly 46.1 µM), for the others: top-dose growth rescue (activation), hits mostly activators. 1.8% of 410,000 active; further: % of control where 0% means no effect; nearly all actives have a fitted effect of over 50% in size
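Yeast cells expressing TDP-43 under galactose induction are exposed to compounds for 24 hr at 30 deg C. BacTiter-Glo luminescence measures growth, so protective compounds score as activators.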
Abeta yeast res: A-beta toxicity reversal in yeast | Potency, µM (doses to about 46.1 µM), hits mostly activators | yeast expressing A-beta42, growth rescue, OD600, 48 h; response scale: 0% DMSO, 100% iron-clioquinol control | 0.063% of 410,000 active | AID 1347071; further: nearly all actives have a fitted effect of over 55% in size
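Yeast A-beta toxicity model in growth medium with pinned compounds, 48 h at 30 C; growth read as absorbance at 600 nm. Normalized to FeCl3/clioquinol equimolar mix (positive) and DMSO (negative).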
FUS yeast rescue: rescues growth of FUS-expressing yeast; S. cerevisiae FUS-expressing, growth rescue, OD600, 24 h; Potency, µM (series often up to 76.6 µM), usual class: activators; 0.24% of 390,000 active;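 further: plate controls were DMSO vehicle for no effect and reference control for full effect; nearly all actives have a fitted effect of over 55% in size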
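Quantitative HTS measuring growth restoration of FUS-toxic yeast. Galactose-induced cells (OD 0.005) were exposed 24hr at 30C to compounds at several concentrations, then absorbance at 600 nm was recorded.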
An asterisk follows results filed as active; i = inactive; u = inconclusive; x = no result given; [ ] = remark or other dose. The call rests on the fitted dose curve; in most records, active means well fitted curve in the direction sought with a large enough effect; inconclusive means small, poorly fitted or top-dose-only effect, or another doubt; inactive means no such curve, though single readings can be large; an effect the other way counts as inactive or inconclusive. Potency means the concentration at half of the fitted maximal effect.

SMILES	aSyn yeast inh	Mito fusion yeast	TDP-43 yeast inh	Abeta yeast res	FUS yeast rescue
CCOC(=O)c1ccc2[nH]c3c(c2c1)CCCC3C(=O)OCC (stereo not drawn)	-14.4%	-13.6%	u	i	i
CC1=C(C(=O)OCC2CCCCC2)C(c2ccc(Cl)cc2)CC(=O)N1 (stereo not drawn)	x	x	10.5%	i	i
S=c1[nH]nc(C2CCCCC2)n1/N=C/c1ccccc1Br	-14.0%	-11.9%	u	i	i
CCNC(=O)C(=O)N/N=C/c1cc([N+](=O)[O-])ccc1O	u	22.4µM*	20µM*	i	i
O=C(CCCl)Nc1cccc2cccnc12	2.0%	x	x	x	x
COc1ccc2nc3c(cc2c1)c(NC(=O)c1cccs1)nn3CC(C)C	2.4%	5.2%	25.1µM*	i	u
CCOC(=O)CCCc1ccc(/C(C)=N/NC(N)=S)cc1	-7.7%	7.8%	20µM*	u	i
O=C(CN1C(=O)S/C(=C\c2ccccc2Cl)C1=O)NCCCn1ccnc1	-1.1%	3.98µM*	-2.4%	i	i
O=C(NCc1ccccn1)C1Nc2ccc(OC(F)(F)F)cc2C2C=CCC12 (stereo not drawn)	-2.7%	x	17.8µM*	i	i
CCOC(=O)[C@]12CCCC=C1N(Cc1ccc(OC)cc1)C(=O)[C@@H]2CC(=O)NCc1ccc(C)o1	x	x	x	x	i
COc1ccc([C@@H]2CC=C(C(=O)O)[C@H](c3ccc(F)cc3)N2S(=O)(=O)c2ccc(Cl)cc2)cc1	-22.9%	-3.7%	14.1µM*	i	u
O=C(COC(=O)/C=C/c1ccc(Cl)cc1)NCCc1ccccc1	-1.1%	1.1%	3.5%	i	i
CC(=O)Nc1ccc(Nc2ncnc3c2c(-c2ccccc2)cn3-c2ccc(C)c(Cl)c2)cc1	x	x	15.8µM*	i	u
Cc1ccc(Nc2nc(C3CC3)cs2)cc1	x	1.9%	x	x	x
COC(CNC(=O)[C@H](Cc1ccccc1)NCC(=O)NC1CCCCC1)OC	x	x	x	x	i
CC(C)C[C@@H]1COc2cc(Br)ccc2S(=O)(=O)N1Cc1cn(Cc2ccco2)nn1	x	x	x	x	i
O=C(NC1CCCCN(Cc2ccc(Cl)cc2)C1=O)c1ccccc1-c1ccc(Cl)c(Cl)c1 (stereo not drawn)	x	x	x	x	i
O=C(CN1CCCc2ccccc21)NCCc1ccc(Cl)cc1	5.0%	-2.9%	14.1µM*	i	i
Cc1cccc(Nc2nc(Nc3cccc(C)c3)nc(N3CCOCC3)n2)c1	x	x	15.8µM*	i	i
CCCCCC(=O)c1c(C)[nH]c(C(=O)OCC)c1C	-1.9%	u	16.7%	i	i
CCCNC(=O)Cn1c(SCc2ccccc2C)nc2ccncc21	0.3%	x	x	x	x
CCOC(=O)N1CCC(N(CCN(C)C)C(=S)Nc2cccc(C)c2)CC1	-1.9%	-1.5%	2.3%	i	i
O=C(Cn1nc(-c2ccccc2)c2c(c1=O)CCCC2)Nc1ccc(F)c(Cl)c1	x	x	-5.8%	i	10µM*
Oc1ccc2ccccc2c1CNc1ccc(Br)cn1	1.2%	3.3%	20µM*	i	i
O=C(c1ccc2ncsc2c1)N1CCN(c2ccccc2Cl)CC1	-1.2%	2.9%	10µM*	i	i
SMILES	aSyn yeast inh	Mito fusion yeast	TDP-43 yeast inh	Abeta yeast res	FUS yeast rescue
FC(F)(F)c1nnc2c(Sc3ccccn3)nc3ccccc3n12	-1.8%	-3.3%	15.8µM*	i	i
O=C(CN1C(=O)NC2(CCCCCCC2)C1=O)NCc1ccccc1Cl	2.1%	-4.5%	1.0%	i	i
CC1(C(=O)NS(=O)(=O)c2ccc3ccccc3c2)CCN1C(=O)Cc1ccc(Cl)cc1Cl (stereo not drawn)	-15.5%	x	-0.6%	i	i
CN(C(=O)CCc1nc(-c2ccccc2F)no1)c1ccc(Cl)cc1	x	x	22.4µM*	i	i
O=C(NC(=S)Nc1ccccc1Br)C1CC1	-10.4%	x	12.6µM*	i	i
O=C(NCCc1c[nH]c2ccccc12)OCc1cn(-c2cccc(C(F)(F)F)c2)nn1	x	x	x	x	i
COc1ccc(C(=O)/C=C/C(=O)N(CC(=O)NC2CCCCC2)Cc2cccs2)c(O)c1	1.6%	13.5%	20µM*	i	u
Cc1ccc(Nc2nc(N)c([N+](=O)[O-])c(N3CCOCC3)n2)cc1C	9.0%	-29.3%	17.8µM*	u	i
Cc1ccc(S(=O)(=O)Nc2ccc3nc(-c4ccc(F)cc4)oc3c2)cc1	x	x	0.0%	i	i
COc1cccc(Nc2nnc(SCC3CCCCO3)s2)c1 (stereo not drawn)	-0.1%	1.1%	10µM*	i	i
O=C(NCCC1=CCCCC1)C1CCN(S(=O)(=O)c2ccccc2[N+](=O)[O-])CC1	x	x	x	x	i
O=C(Nc1ccc(F)c(F)c1)c1ccccc1-c1ccccc1	0.6%	11.4%	u	7.08µM*	x
COc1ccc(NC(=S)NNC(=O)COc2ccc(Cl)cc2Cl)cc1	-0.2%	27.0%	15.7%	i	i
O=C(c1ccc(COc2c(F)c(F)c(F)c(F)c2F)o1)N1CCOCC1	0.9%	1.2%	29.1%	i	i
CCOc1ccc(C2=NNC(c3cccs3)=Nc3ccc(OC)cc32)cc1	-1.0%	8.7%	-36.2%	i	17.8µM*
Cc1nn(-c2ccc(F)cc2)c(Cl)c1C(=O)NCC1CCCO1 (stereo not drawn)	-6.0%[1.84 µM]	-2.1%	-2.9%	i	i
O=C(CCc1nnc2n(Cc3ccc(F)cc3)c(=O)c3ccccc3n12)N1CCN(c2ccccn2)CC1	-0.6%	12.6µM*	-1.9%	x	i
C/C(=N\Nc1cc(-c2ccccc2)nc(-c2ccc(Br)cc2)n1)c1cccc(N)c1	-2.4%	x	27.4%	i	12.6µM*
COc1ccccc1OC(C)C(=O)N1CCC(c2nc3ccccc3s2)CC1 (stereo not drawn)	x	x	14.1µM*	i	i
O=C(Nc1ccccc1)c1cccc2c(-c3cccnc3)coc12	-0.2%	x	14.1µM*	i	i
Cc1cccc(NC(=O)c2nc[nH]c2C(=O)N[C@@H](Cc2ccccc2)C(=O)OC(C)(C)C)c1	26.3%	u	3.0%	i	u
O=C1C=C(c2ccc(O)cc2)C[C@@H](c2ccc(Cl)cc2)C1	1.0%	1.2%	u	i	i
CCOC(=O)[C@@]12CN(C(=O)OC(C)(C)C)CC=C1N(Cc1ccc(OC)cc1)C(=O)[C@H]2CC(=O)N1CCSCC1	x	x	x	x	i
CN(C)c1ccc(/C=C/c2c3ccccc3cc[n+]2[O-])cc1	9.1%	x	x	x	x
Cc1cccc(-c2nnnn2-c2cccc(C)c2)c1	-0.2%	8.7%	u	i	i
CC1(C(=O)NCc2ccc(Cl)cc2)CCN1C(=O)Cc1ccc(Cl)cc1Cl (stereo not drawn)	u	x	31.6µM*	i	i
